Out of some 16,000 compounds screened, about 5,100 (32%) were called active. Another 25% or so got no clear call; they are omitted. The list shows a part of the results. Unmarked numbers belong to inactive results. Calls follow the shape of the dose curve; as a rule, active = well fitted curve in the direction sought with a large enough effect; inconclusive = small, poorly fitted or top-dose-only effect, or effect the other way; inactive = no such curve, though single readings can be large or run the other way.
What follows are compounds tested against Cytochrome P450 3A4 (Homo sapiens) (UniProt P08684) (assay: Cytochrome panel assay with activity outcomes). Conditions: recombinant CYP, pro-luciferin dealkylation, luminescence, p450-cyp3a4; series mostly up to 57.1 µM; activity, negative = inhibition: at the top concentration.
Chain of Cytochrome P450 3A4 (Homo sapiens) (P08684 whole entry, looked up): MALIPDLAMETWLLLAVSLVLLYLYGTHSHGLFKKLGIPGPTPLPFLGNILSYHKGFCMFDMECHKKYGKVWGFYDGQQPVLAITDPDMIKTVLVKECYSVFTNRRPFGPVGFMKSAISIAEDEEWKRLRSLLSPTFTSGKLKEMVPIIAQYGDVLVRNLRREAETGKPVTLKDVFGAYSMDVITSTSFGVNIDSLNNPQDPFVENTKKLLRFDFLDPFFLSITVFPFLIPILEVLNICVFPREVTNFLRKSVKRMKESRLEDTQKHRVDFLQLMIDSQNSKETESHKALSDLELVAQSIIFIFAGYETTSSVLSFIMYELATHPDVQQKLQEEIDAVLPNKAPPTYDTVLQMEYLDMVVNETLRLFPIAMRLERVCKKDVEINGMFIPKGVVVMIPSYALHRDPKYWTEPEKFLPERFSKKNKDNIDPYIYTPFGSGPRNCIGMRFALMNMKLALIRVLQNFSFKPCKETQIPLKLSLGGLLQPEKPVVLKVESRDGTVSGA
With `O=C(/C=C\NCC(=O)c1ccccc1)c1ccc(F)cc1` the AC50 was 14.1 µM (active). With `O=C(CCc1ccccc1)Nc1ncn[nH]1` the “activity, negative = inhibition” value was 3.46%. `Nc1ccc(-c2ccc(Nc3cc(S(=O)(=O)O)c(N)c4c3C(=O)c3ccccc3C4=O)cc2)c(S(=O)(=O)O)c1` gave an activity, negative = inhibition of -1.65% [at 11.4 µM]. `Cc1cccc(NC(=O)CSc2nc(COc3ccccc3)nc3ccccc23)c1C` was tested, and the AC50 was 3.98 µM (active). With `Cc1cnc(CNc2ccnc(-c3cccc(NS(C)(=O)=O)c3)n2)cn1` the AC50 was 15.8 µM (active). In the case of `COCCn1c(=O)c(-c2cn(C)c3ccccc23)nc2cnc(Oc3cccc(Cl)c3)nc21`, the “activity, negative = inhibition” value was -28.2%. In the case of `CCCc1cc2c(=O)c(-c3ccc4c(c3)OCCO4)coc2cc1OC(=O)c1ccco1`, the activity, negative = inhibition was 9.62% [at 2.29 µM]. In the case of `O=C(NCCN1CCN(Cc2ccccc2)CC1)C1c2ccccc2C(=O)N2CCc3ccccc3C12` (centres undefined), the activity, negative = inhibition was -22.2% [at 2.29 µM]. With `O=C1[C@H]2[C@H]3[C@H](O)[C@H](O)C/C(=N/OC[C@@H](O)COCc4ccco4)[C@H]3CC[C@@H]2C(=O)N1Cc1ccc2c(c1)OCO2` the AC50 was 3.16 µM (active). `c1ccc(CNc2nc(-c3ccc4c(c3)OCO4)nc3ccccc23)cc1` was tested, and the AC50 was 1 µM (active). `Cc1cnc(CNc2ncncc2-c2ccc(C(=O)N(C)C)cc2)cn1` was tested, and the AC50 was 12.6 µM (active). In the case of `O=C(N/N=C/c1cccnc1)c1ccc([N+](=O)[O-])cc1`, the AC50 was “inactive”. In the case of `CCCn1c(-c2ccccc2)nc2c(=O)n(C)c(=O)[nH]c21`, the “activity, negative = inhibition” value was 5.61%. For `Cc1ccc(C(c2nnnn2CC2CCCO2)N2CCN(C(=O)c3ccco3)CC2)cc1` (centres undefined), the AC50 was 3.55 µM (active). In the case of `CN1CCCCC1=NCCCn1cnc2c1c(=O)n(C)c(=O)n2C`, the “activity, negative = inhibition” value was -4.8%. For `COc1cccc(OC)c1/C(O)=C(\C#N)c1nc2ccccc2[nH]1`, the AC50 was 2 µM (active). `O=C1C=C[C@@H](O)[C@H]2[C@@H]3C(=O)N(c4cccc(Oc5ccccc5)c4)C(=O)[C@@H]3CC[C@H]12` showed an activity, negative = inhibition of -11.6% [at 11.4 µM]. In the case of `O=C(NNC(=S)Nc1ccccc1)c1ccco1`, the “activity, negative = inhibition” value was 28.6%. With `Cc1cc(C)cc(-n2nnnc2SCC(=O)Nc2nc(-c3ccc(F)cc3)cs2)c1` the AC50 was 1.58 µM (active). For `c1cncc(CNc2nc(-c3ccoc3)nc3ccccc23)c1`, the AC50 was 7.94 µM (active). For `CCC(=O)Nc1cccc(C(=O)/C=C/c2ccccc2)c1`, the activity, negative = inhibition was -23.2% [at 11.4 µM]. In the case of `COc1ccc(C=O)cc1COc1ccc(C)cc1[N+](=O)[O-]`, the “activity, negative = inhibition” value was 9.27%. In the case of `O=c1c(-c2ccc(F)cc2)nc2cncnc2n1C1CC1`, the “activity, negative = inhibition” value was -29.9%. `COc1cc(/C=N\NC(=O)C2C(=O)NCC2c2ccccc2)cc(OC)c1O` (centres undefined) was tested, and the “activity, negative = inhibition” value was -12.3%. In the case of `CN1C(=O)C(CC(N)=O)N(NC(=O)c2ccc(Cl)cc2)C1=S` (centres undefined), the “activity, negative = inhibition” value was -10.7%. For `Cc1ccc(OCC(=O)NNC(=O)c2cc3ccccc3o2)cc1C`, the “activity, negative = inhibition” value was -22.6%. In the case of `CC(C)=CCC/C(C)=C/CO/N=C1/C[C@@H](O)[C@@H](O)[C@@H]2[C@@H]3C(=O)N(Cc4ccc5c(c4)OCO5)C(=O)[C@H]3CC[C@@H]12`, the AC50 was 1.58 µM (active). For `COC(=O)C(NC(=O)c1ccc(Cl)cc1)(Nc1nc(C)cs1)C(F)(F)F` (centres undefined), the AC50 was 14.1 µM (active). Work on `N[C@@H](Cc1c[nH]c2ccc([N+](=O)[O-])cc12)C(=O)O` yielded an activity, negative = inhibition of -8.71% [at 11.4 µM]. In the case of `Cc1cccc(CNc2ncnc3ccc(-c4ccoc4)cc23)c1`, the AC50 was 3.98 µM (active). With `CSc1ccccc1NC(=O)CSCc1ccc(C)cc1` the activity, negative = inhibition was -20% [at 11.4 µM]. With `CC(C)Oc1ccc2ccccc2c1C=O` the activity, negative = inhibition was 6.45% [at 2.29 µM]. `COc1ccc2oc(-c3ccc(C)c(NC(=O)CSc4ccc(Cl)cc4)c3)nc2c1` was tested, and the AC50 was 11.2 µM (active). With `S=c1[nH]c2cc(Cl)ccc2s1` the activity, negative = inhibition was -16.9% [at 2.29 µM]. With `CC(=O)Nc1ccc(-c2cc(-c3ccc(NC(C)=O)cc3)nc(-c3ccccc3)n2)cc1` the activity, negative = inhibition was -4.31% [at 2.29 µM]. In the case of `O=[N+]([O-])c1ccc(Nc2nc(N/N=C\c3ccc4c(c3)OCO4)nc(N3CCCCC3)n2)cc1`, the AC50 was 1.26 µM (active). For `Cc1ccc2nc(-c3cccnc3)oc2c1`, the AC50 was 39.8 µM (active). With `O=C(/C=C/c1ccc(Cl)cc1)Nc1ccc(N2CCCCC2)cc1` the “activity, negative = inhibition” value was -0.808%. `CCNc1ncc2nc(-c3cccs3)c(=O)n(CCC#N)c2n1` was tested, and the AC50 was 6.31 µM (active). In the case of `CC(=O)N1CCC2(CC1)CCN(C(=O)Nc1cccc(F)c1)CC2`, the “activity, negative = inhibition” value was -34.7%. For `CCn1c(SCc2cccc(C)c2)nnc1-c1ccc(C)cc1`, the AC50 was 8.91 µM (active). In the case of `OCCNc1nc(NCCC2=CCCCC2)nc(N2CCOCC2)n1`, the “activity, negative = inhibition” value was -16.4%. For `COc1ccc(-c2nc3cnc(N4CCOCC4)nc3n(CCc3ccccc3)c2=O)cc1`, the “activity, negative = inhibition” value was -9.07%. For `NC(=O)[C@H]1CC2(CC(c3cccc(NC(=O)c4ccccc4)c3)=NO2)CN1C(=O)[C@H]1CCC(=O)N1` (some centres undefined), the “activity, negative = inhibition” value was 10.5%. `COc1ccc(N2C(=O)CC(S/C(N)=N/N=C(\C)c3cccs3)C2=O)cc1` (centres undefined) was tested, and the AC50 was 14.1 µM (active). `CN(C)Cc1cc(Cl)c(O)c(CN(C)C)c1` was tested, and the activity, negative = inhibition was -5.94% [at 11.4 µM]. `O=C(Cn1nc(C(F)F)cc1C(F)F)N/N=C/c1ccc2c(c1)OCO2` was tested, and the AC50 was 5.01 µM (active). With `CCOC(=O)c1ccc(NC(=O)COc2ccccc2OC)cc1` the AC50 was 31.6 µM (active). For `O=C(c1csnn1)N1CCC[C@@]2(CCN(Cc3nccs3)C2)C1`, the AC50 was 15.8 µM (active). In the case of `C[C@@H](/C=C\c1cccc(Oc2ccc(F)cc2)c1)N(O)C(N)=O`, the AC50 was 1 µM (active). With `O=C(O)c1c2ccccc2cc2ccccc12` the “activity, negative = inhibition” value was 0.0487%. `Cc1cccc(CNc2ncnc3ccc(-c4cccnc4)cc23)c1` was tested, and the AC50 was 1 µM (active). With `CCc1c(C(=O)O)[nH]c2ccc(Br)cc12` the “activity, negative = inhibition” value was -8.49%. With `COc1cccc(-c2ccc3ncnc(NCCNC(C)=O)c3c2)c1` the AC50 was 15.8 µM (active). `COc1ccc(C2=NOC(C(=O)Nc3ccc(C(C)=O)cc3)C2)cc1OC` (centres undefined) was tested, and the AC50 was 8.91 µM (active). With `Cc1nc2cnc(N(C)C)nc2n(Cc2ccc(F)cc2)c1=O` the AC50 was 0.0251 µM (active). With `Cc1cc(C)c2cc(CN(Cc3nnnn3Cc3ccc(F)cc3)C3CCCC3)c(=O)[nH]c2c1` the AC50 was 10 µM (active). In the case of `O=C(O)CCC(=O)c1ccc2sc3ccccc3c2c1`, the activity, negative = inhibition was -21.1% [at 11.4 µM]. In the case of `Cc1ccccc1Oc1ncnc2sccc12`, the “activity, negative = inhibition” value was -7.77%. `COc1ccc(C(=O)NNC(=O)CSc2nnc(COc3ccc4ccccc4c3)n2C)cc1` was tested, and the AC50 was 0.501 µM (active). For `O=C(COC(=O)COc1ccccc1)Nc1ccc(OC(F)(F)F)cc1`, the “activity, negative = inhibition” value was -1.1%. For `COc1ccc(C(=O)CN(C(=O)c2ccc(Cl)cc2)N2C(=O)c3ccccc3C2=O)cc1`, the AC50 was 8.91 µM (active). With `Cc1cc(=O)oc(C)c1C(=O)N1CCCCC1` the “activity, negative = inhibition” value was 5.9%. `O=C1NCCc2c1[nH]c1ccccc21` showed an activity, negative = inhibition of 17.8% [at 2.29 µM]. In the case of `NCCS(=O)O`, the “activity, negative = inhibition” value was -9.4%. `CCCc1cc(=O)oc2cc(OCc3nn[nH]n3)ccc12` was tested, and the activity, negative = inhibition was -17.2% [at 2.29 µM]. `Cc1cnc(CNc2ncncc2-c2ccc3c(c2)OCO3)cn1` was tested, and the AC50 was 1.58 µM (active). For `N#Cc1c(NC(=O)CCN2C(=O)c3ccccc3C2=O)oc(-c2ccccc2)c1-c1ccccc1`, the AC50 was 3.98 µM (active). `CCCCNN` gave an activity, negative = inhibition of -7.03% [at 11.4 µM]. For `CC(C)(C)NC(=O)CSc1nnc(Cc2ccc3c(c2)OCO3)n1C1CCCCC1`, the AC50 was 0.447 µM (active). With `CCC[C@@H]1C[C@@]1(CCC)C(NC(=O)c1ccco1)c1ccc(Cl)cc1` (some centres undefined) the AC50 was 12.6 µM (active). For `CC(=O)Nc1ccc(OCC(O)Cn2c3ccccc3c3ccccc32)c(C)c1` (centres undefined), the AC50 was 3.98 µM (active). For `CCS(=O)(=O)c1ccc2c(c1)N(S(C)(=O)=O)CC(C(=O)NCCOC)O2` (centres undefined), the “activity, negative = inhibition” value was -7.69%. For `CCOC(=O)c1[nH]c(C(=O)O)c(CCC(=O)OC)c1C`, the “activity, negative = inhibition” value was 6.89%. For `CC1=NN(c2ccc(C)cc2C)C(=O)C1C(c1ccccc1)C1C(=O)N(c2ccc(C)cc2C)N=C1C` (centres undefined), the AC50 was 11.2 µM (active). Compound `Cc1cc2c(nc1C)CCCCN2C[C@H](O)CN1CCCc2nc(-c3ccc(Br)cc3)ccc21` has an activity, negative = inhibition of -29.7% [at 11.4 µM]. In the case of `CC(CP(=O)(O)O)NC(=O)Cc1ccccc1` (centres undefined), the “activity, negative = inhibition” value was -3.58%. In the case of `O=C(NCCc1c[nH]c2ccccc12)[C@@H]1C[C@H]1[C@@H](NP(=O)(c1ccccc1)c1ccccc1)c1ccccc1`, the AC50 was 1.26 µM (active). With `C[C@]1(c2ccccc2)OC(C(=O)O)=CC1=O` the “activity, negative = inhibition” value was -9.78%. `O=C(Nc1cccc(-c2nc3ncccc3o2)c1)c1sc2cc(Cl)ccc2c1Cl` was tested, and the “activity, negative = inhibition” value was 0.466%. For `CC(=O)c1cccc(NC(=O)/C(=C\c2ccco2)NC(=O)c2cccs2)c1`, the AC50 was 20 µM (active). `Cc1ccc(C(=O)c2ccc(CC(=O)O)n2C)cc1` was tested, and the AC50 was “inactive”. For `Cc1ccc(C(=O)NNC(=O)CSc2nnc(-c3ccncc3)n2-c2ccc(C)cc2)cc1`, the AC50 was 3.16 µM (active). `Cc1ccnc(NS(=O)(=O)c2ccc(NC(=O)C3CCCNC3=O)cc2)n1` (centres undefined) was tested, and the “activity, negative = inhibition” value was -19.1%.

Source: PubChem BioAssay AID1851 (National Center for Advancing Translational Sciences (NCATS), 2009)
% is scaled to controls: 0 for no effect and ±100 for the full control effect.
